Most compounds without a hit are left out; they make up all but 0.36% or so of the library.
AID504770: growth inhibition of E. coli YBA685, primary screen, V. cholerae RctB inhibitors. z-score (concentration not given with the values). E. coli YBA685 rctB-dependent plasmid, OD600 growth, 3 h; hits give low values. hit rate 0.27% among 130,000. AID 504770, 2011; in the data active = z-score below about -2, passing the limit was not always enough
Ba CapD inh: Bacillus anthracis CapD inhibitors, primary screen, biochemical, fluorescence intensity; CapD gamma-glutamyltranspeptidase (Bacillus anthracis Ames Ancestor); purified CapD enzyme, fluorescence intensity read-out; hits give low values; z-score (no concentration beside the values); hit rate 0.23% among 140,000; AID 492967, 2010; in the data active = z-score mostly below about -2.9, no sharp cut-off; inactive = mostly above about -1.9
A number is an active result.

For CCC(C)NC(=O)/C=C/c1ccc(C)cc1 (configuration not stated) the results were AID504770 inactive and Ba CapD inh inactive.
Screening CN(C)CCN(C(=O)c1ccco1)c1nc2cc3c(cc2s1)OCO3 returned AID504770 inactive and Ba CapD inh inactive.
CCc1ccccc1NC(=O)CN1CCN(Cc2ccccc2C)S1(=O)=O was read as AID504770 -3.5 and Ba CapD inh inactive.
For CCOC(=O)Oc1c(Cl)cc2oc(=O)sc2c1Br the results were AID504770 inactive and Ba CapD inh -5.26.
Cc1ccc(N/N=C2/CCCNC2=O)cc1 was read as Ba CapD inh inactive.
For N#CSC(C#N)Cc1ccc(Cl)c(Cl)c1 (configuration not stated) the results were AID504770 -4.15 and Ba CapD inh inactive.
Screening COc1ccc2c(c1)CCc1c(C(=O)N3CCCCC3)noc1-2 returned AID504770 inactive and Ba CapD inh inactive.
`CC(=O)n1c(=O)c2ccccc2c(=O)n1-c1ccccc1` gave AID504770 inactive and Ba CapD inh -4.74.
`CCOC(=O)c1c(C)cccc1NC(=O)c1cccs1` gave AID504770 inactive and Ba CapD inh -1.7.
`NC(CO)C(=O)N/N=C/c1ccc(O)c(O)c1O` (configuration not stated) gave AID504770 inactive and Ba CapD inh -6.9.
`O=C(CCS(=O)(=O)c1cccs1)NC1CCCc2ccccc21` (configuration not stated) gave AID504770 inactive and Ba CapD inh inactive.
Screening COc1ccc(CCN(Cc2nc3ccccc3c(=O)[nH]2)C(=O)C(C)C)cc1 returned AID504770 inactive.
Screening O=C(O)c1cc(-c2ccco2)nc2ccc(Br)cc12 returned AID504770 inactive and Ba CapD inh inactive.
For CC(OCc1ccccc1)C(NC(=O)OC(C)(C)C)C(N)=O (configuration not stated) the results were Ba CapD inh inactive.
For CN(C)CCN(C(=O)Cc1ccccc1)c1nc2cc3c(cc2s1)OCCO3 the results were AID504770 -2.3 and Ba CapD inh inactive.
Screening NC1=NC(=Nc2ccccc2)c2ccccc21 returned AID504770 inactive and Ba CapD inh inactive.
O=C1CCC(=O)N1C1CCCCC1 was read as AID504770 inactive and Ba CapD inh inactive.
Screening COc1cc(/C=C2/C(=N)N3C(=NC2=O)SN=C3S(=O)(=O)C(C)C)cc(Cl)c1OC(=O)c1ccco1 returned AID504770 inactive and Ba CapD inh inactive.
Screening COc1cc(/C=N/S(=O)(=O)c2ccc(Br)cc2)cc(OC)c1O returned AID504770 inactive.
Screening Cc1nnc2c(Nc3ccc(I)cc3)nc3nonc3n12 returned Ba CapD inh inactive.
CC(C)c1nc2ccc(Cl)cc2c2c1C(=O)N(CCc1ccncc1)C2=O was read as Ba CapD inh inactive.
For CC(OC(=O)c1cc(S(=O)(=O)N(C)C)ccc1N1CCCC1)C(=O)N1CCc2ccccc21 (configuration not stated) the results were AID504770 -3.
`O=C(CSc1cn(Cc2ccccc2)c2ccccc12)N1CCCC1` gave AID504770 inactive and Ba CapD inh inactive.
CCOC(=O)c1c(NC(C)=O)nc(SC)n1Cc1cccs1 was read as AID504770 inactive and Ba CapD inh inactive.
Cc1cccc(N2CCN(C(=O)c3ccc4c(=O)[nH]c5c(C(=O)NC(C)C)sc(=S)n5c4c3)CC2)c1C was read as AID504770 inactive and Ba CapD inh -3.87.
Screening CN(C)CCNC(=O)c1c[nH]c2ccccc12 returned AID504770 inactive and Ba CapD inh inactive.
Screening O=C(O)c1ccccc1-c1ccc(-c2cc(C(=O)O)c3cc(F)ccc3n2)o1 returned AID504770 -2.7 and Ba CapD inh inactive.
`CCc1cccc(NC(=O)CN(C2=NC3CS(=O)(=O)CC3S2)c2cccc(C)c2)c1` (configuration not stated) gave AID504770 -2.45 and Ba CapD inh inactive.
Screening Cc1ccc(C=C2C(=O)NC(=O)NC2=O)cc1 returned AID504770 -4.7 and Ba CapD inh inactive.
`Cc1ccc(C(C)C)c(OCc2nnc3c4cnn(Cc5ccccc5)c4ncn23)c1` gave AID504770 inactive and Ba CapD inh inactive.
CC(C)NC(=S)N/N=C/c1ccco1 was read as AID504770 inactive and Ba CapD inh -4.
Screening COc1ccc(-c2nc(N)s[n+]2-c2ccccc2)cc1 returned AID504770 inactive and Ba CapD inh inactive.
Screening CCN1C2=NCCN2c2ccccc21 returned Ba CapD inh inactive.
For COc1nncc(-c2cnnc(SC)n2)n1 the results were AID504770 -2.05 and Ba CapD inh inactive.
CCOC(=O)Cc1c(-c2ccccc2)c2cc(Cl)ccc2[nH]c1=O was read as AID504770 inactive and Ba CapD inh inactive.
O=C(Nc1ccc(Cl)cc1)c1cnccc1C(F)(F)F was read as Ba CapD inh inactive.
For Cc1ccc(N=Cc2c(O)[nH]c(=S)[nH]c2=O)cc1 the results were AID504770 inactive and Ba CapD inh inactive.
`CCN(CC)C(=O)Oc1cc(C(F)(F)F)nc(-c2ccc(Cl)cc2)n1` gave AID504770 inactive and Ba CapD inh inactive.
Screening O=C1COc2ccccc2N1C(=O)c1ccc(Cl)cc1 returned AID504770 inactive and Ba CapD inh -4.1.
C/C(=N/O)C1C(=O)c2ccccc2C1=O was read as AID504770 inactive and Ba CapD inh -4.33.
For Cc1ccc(-n2c(N)c(C#N)c3nc4ccccc4nc32)c(C)c1 the results were AID504770 inactive and Ba CapD inh inactive.
Screening O=C1C=CC(=O)N1c1ccc(Cl)cc1Br returned Ba CapD inh inactive.
Screening CCOc1ccc2oc(C(=O)N3CCCCC3C(N)=O)c(C)c2c1 (configuration not stated) returned AID504770 inactive.
`Cn1c(N)c(C#N)c2c(c1=S)CCCC2` gave AID504770 -2.85.
`O=C(c1ccccc1)N1CCOCC1` gave Ba CapD inh inactive.
Screening O=S(=O)(N=P(Nc1nccs1)(c1ccccc1)c1ccccc1)c1ccccc1 returned AID504770 inactive.
Screening NC(=O)CC1C=CS(=O)(=O)C1 (configuration not stated) returned AID504770 inactive and Ba CapD inh inactive.
O=C(CN1C(=O)COc2ccccc21)c1ccc(Cl)cc1 was read as AID504770 inactive.
For C=CCN1C(=O)C2(C(C#N)=C(N)Oc3n[nH]c(COC)c32)c2ccccc21 (configuration not stated) the results were AID504770 inactive.
For CCO/C=C1\SC(=S)N(/N=C/c2cccc(Cl)c2)C1=O the results were AID504770 inactive and Ba CapD inh -4.4.
N#Cc1nccnc1S(=O)(=O)c1cccs1 was read as AID504770 -7.85 and Ba CapD inh inactive.
For NC(=O)c1ccccc1NCC(=O)c1ccc(Cl)cc1 the results were AID504770 -2.25 and Ba CapD inh inactive.
Screening COc1ccc(S(=O)(=O)Nc2ccc3c(c2)N(S(=O)(=O)c2ccc(Cl)cc2)CC3)cc1 returned Ba CapD inh inactive.
Screening COc1ccc(C2=C3NN=C(N)N3NN2)cc1 returned AID504770 inactive and Ba CapD inh inactive.

From PubChem
